Targets with a hit are over-represented here; the source holds about 8,800 in all. About 0.5% of all pairs of compound and target were hits.
What was measured:
Assay in all cases: log2 fold change, soluble protein after heating vs DMSO (PISA); higher = thermal stabilisation; K562 lysate, 10 uM; active = over 0.2 and 3.5 SD of the protein, either way, in both replicates (recomputed)
[1] = compound: C1=CC=C(C=C1)[C@H](COC2=CC3=C(C=C2)NC(=O)N3)NC(=O)C4=CC=CN(C4=O)CC5=CC(=C(C=C5)F)F
Outline: (§1)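 K562 pellets were dounce-homogenised in PBS pH 7.4 with 1 mM MgCl2, and the crude extract at 1 mg/mL protein was treated with 10 μM compound for 30 min. Aliquots were heated for 3 min across 48°C-58°C, pooled, and brought to 0.5% NP-40 at 4°C; soluble protein was the supernatant after 21,000xg for 90 min. Soluble protein was quantified by TMTpro 16plex LC-MS/MS with channel sums equalised, and reported as log2 fold change in thermal stability against DMSO controls, with values from duplicates.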

[2] = compound: CC1=C(SC2=C1C(=N[C@H](C3=NN=C(N32)C)CC(=O)N)C4=CC=C(C=C4)Cl)C
Outline: as §1

[3] = compound: CC1=C2C(=CC=C1)N=C(N(C2=O)C3=CC=CC=C3C)CN4C=NC5=C(N=CN=C54)N
Outline: as §1

[4] = compound: Cc1sc2c(c1C)C(c1ccc(Cl)cc1)=N[C@@H](CC(=O)OC(C)(C)C)c1nnc(C)n1-2
Outline: as §1

[5] = compound: c1ccc([C@@H]2C[C@H]2NC2CCNCC2)cc1
Outline: as §1

Measured: log2 fold change

RAP1GAP isoform 4 (UniProt P47736)
Chain of UniProt P47736 (P47736 whole entry, looked up): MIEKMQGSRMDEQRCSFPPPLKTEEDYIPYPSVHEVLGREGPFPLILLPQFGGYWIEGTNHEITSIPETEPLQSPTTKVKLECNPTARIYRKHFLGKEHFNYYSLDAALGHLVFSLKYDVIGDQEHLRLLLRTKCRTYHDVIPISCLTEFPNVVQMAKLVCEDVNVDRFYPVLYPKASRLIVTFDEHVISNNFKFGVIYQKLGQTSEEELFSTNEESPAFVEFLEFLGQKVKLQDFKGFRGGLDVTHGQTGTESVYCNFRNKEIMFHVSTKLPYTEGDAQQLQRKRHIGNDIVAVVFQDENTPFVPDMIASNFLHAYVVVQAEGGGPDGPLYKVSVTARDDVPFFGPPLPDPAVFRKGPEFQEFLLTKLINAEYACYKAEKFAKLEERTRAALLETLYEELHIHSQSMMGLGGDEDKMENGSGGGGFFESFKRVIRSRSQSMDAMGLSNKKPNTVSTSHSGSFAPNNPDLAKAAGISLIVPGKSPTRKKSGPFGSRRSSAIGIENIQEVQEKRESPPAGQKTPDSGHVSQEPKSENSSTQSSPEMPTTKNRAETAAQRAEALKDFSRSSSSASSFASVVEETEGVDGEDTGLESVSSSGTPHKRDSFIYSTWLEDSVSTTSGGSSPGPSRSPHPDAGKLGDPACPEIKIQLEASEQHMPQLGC
inactive: [1] 0.019 | [2] -0.012 | [3] -0.019 | [4] -0.009 | [5] 0.007

RPS18 (UniProt P62269)
inactive: [1] -0.009 | [2] 0.046 | [3] 0.024 | [4] -0.003 | [5] -0.075

RBM22 (UniProt Q9NW64)
Chain of UniProt Q9NW64 (Q9NW64 whole entry, looked up): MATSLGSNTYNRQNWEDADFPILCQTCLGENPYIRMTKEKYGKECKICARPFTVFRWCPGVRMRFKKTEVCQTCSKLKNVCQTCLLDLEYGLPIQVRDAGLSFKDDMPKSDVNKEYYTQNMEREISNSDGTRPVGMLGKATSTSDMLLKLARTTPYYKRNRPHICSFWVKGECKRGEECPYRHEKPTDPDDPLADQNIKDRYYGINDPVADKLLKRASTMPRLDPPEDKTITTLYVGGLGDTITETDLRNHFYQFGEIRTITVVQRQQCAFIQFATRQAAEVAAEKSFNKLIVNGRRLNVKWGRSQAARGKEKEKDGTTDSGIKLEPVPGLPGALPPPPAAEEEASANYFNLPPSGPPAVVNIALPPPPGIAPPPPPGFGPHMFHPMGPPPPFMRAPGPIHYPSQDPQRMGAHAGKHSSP
inactive: [1] -0.073 | [2] 0.012 | [3] 0.036 | [4] 0.072 | [5] 0

RPAP1 (UniProt Q9BWH6)
Chain of UniProt Q9BWH6 (Q9BWH6 whole entry, looked up): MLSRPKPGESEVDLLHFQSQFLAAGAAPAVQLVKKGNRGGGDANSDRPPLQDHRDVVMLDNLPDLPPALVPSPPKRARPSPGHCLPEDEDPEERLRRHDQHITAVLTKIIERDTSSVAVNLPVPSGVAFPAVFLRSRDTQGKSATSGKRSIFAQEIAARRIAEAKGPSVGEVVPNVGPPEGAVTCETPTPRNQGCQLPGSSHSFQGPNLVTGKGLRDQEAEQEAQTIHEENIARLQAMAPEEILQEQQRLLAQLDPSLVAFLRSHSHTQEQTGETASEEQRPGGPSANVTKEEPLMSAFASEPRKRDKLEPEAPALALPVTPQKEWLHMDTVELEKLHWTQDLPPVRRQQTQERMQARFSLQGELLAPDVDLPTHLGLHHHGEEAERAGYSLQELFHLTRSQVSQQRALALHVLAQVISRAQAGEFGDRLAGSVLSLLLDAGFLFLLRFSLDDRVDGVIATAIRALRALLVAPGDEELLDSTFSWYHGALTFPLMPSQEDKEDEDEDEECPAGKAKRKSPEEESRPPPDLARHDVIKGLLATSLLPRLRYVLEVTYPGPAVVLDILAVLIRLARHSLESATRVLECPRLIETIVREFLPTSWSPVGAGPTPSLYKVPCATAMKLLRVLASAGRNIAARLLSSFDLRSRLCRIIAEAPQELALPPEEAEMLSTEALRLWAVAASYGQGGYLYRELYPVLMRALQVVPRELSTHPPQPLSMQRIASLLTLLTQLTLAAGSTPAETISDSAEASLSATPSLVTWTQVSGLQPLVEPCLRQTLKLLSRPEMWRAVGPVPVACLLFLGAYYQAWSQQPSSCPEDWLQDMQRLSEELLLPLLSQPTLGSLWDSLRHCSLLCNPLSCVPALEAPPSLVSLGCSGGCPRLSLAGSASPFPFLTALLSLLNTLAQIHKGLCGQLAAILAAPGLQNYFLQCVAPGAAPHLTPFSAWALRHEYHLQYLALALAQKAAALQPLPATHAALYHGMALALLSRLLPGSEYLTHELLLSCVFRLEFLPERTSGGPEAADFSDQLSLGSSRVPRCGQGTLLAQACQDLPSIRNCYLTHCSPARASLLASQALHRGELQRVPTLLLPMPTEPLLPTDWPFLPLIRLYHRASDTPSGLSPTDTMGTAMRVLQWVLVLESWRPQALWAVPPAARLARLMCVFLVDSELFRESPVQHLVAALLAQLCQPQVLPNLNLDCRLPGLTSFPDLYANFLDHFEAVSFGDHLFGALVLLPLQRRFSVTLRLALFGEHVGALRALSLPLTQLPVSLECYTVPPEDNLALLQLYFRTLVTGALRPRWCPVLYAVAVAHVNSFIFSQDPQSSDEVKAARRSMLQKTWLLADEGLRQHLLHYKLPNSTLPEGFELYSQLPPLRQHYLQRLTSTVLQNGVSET
inactive: [1] -0.006 | [2] 0.018 | [3] 0.015 | [4] -0.038 | [5] 0.028

S100A11 (UniProt P31949)
Chain of UniProt P31949 (P31949 whole entry, looked up): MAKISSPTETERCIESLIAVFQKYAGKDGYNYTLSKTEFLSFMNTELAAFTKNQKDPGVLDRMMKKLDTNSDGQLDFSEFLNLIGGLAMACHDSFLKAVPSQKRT
inactive: [1] 0.029 | [2] -0.075 | [3] -0.002 | [4] -0.029 | [5] -0.005

SERINC3 (UniProt Q13530)
Chain of UniProt Q13530 (Q13530 whole entry, looked up): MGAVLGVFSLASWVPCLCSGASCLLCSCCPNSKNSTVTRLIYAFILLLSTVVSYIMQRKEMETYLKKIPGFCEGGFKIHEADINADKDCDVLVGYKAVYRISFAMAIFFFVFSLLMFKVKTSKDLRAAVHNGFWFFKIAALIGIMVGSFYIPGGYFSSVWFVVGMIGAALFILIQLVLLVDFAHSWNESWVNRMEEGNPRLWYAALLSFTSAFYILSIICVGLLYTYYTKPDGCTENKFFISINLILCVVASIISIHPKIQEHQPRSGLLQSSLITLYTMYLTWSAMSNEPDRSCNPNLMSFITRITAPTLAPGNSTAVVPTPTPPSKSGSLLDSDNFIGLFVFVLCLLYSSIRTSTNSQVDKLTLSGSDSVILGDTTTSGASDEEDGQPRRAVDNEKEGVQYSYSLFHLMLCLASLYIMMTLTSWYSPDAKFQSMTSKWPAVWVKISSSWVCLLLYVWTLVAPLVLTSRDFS
inactive: [1] 0.109 | [2] -0.016 | [3] 0.028 | [4] -0.056 | [5] -0.175

RECQL5 (UniProt O94762)
inactive: [1] -0.081 | [2] 0.014 | [3] 0.011 | [4] -0.174 | [5] 0.064

REXO4 (UniProt Q9GZR2)
Chain of UniProt Q9GZR2 (Q9GZR2 whole entry, looked up): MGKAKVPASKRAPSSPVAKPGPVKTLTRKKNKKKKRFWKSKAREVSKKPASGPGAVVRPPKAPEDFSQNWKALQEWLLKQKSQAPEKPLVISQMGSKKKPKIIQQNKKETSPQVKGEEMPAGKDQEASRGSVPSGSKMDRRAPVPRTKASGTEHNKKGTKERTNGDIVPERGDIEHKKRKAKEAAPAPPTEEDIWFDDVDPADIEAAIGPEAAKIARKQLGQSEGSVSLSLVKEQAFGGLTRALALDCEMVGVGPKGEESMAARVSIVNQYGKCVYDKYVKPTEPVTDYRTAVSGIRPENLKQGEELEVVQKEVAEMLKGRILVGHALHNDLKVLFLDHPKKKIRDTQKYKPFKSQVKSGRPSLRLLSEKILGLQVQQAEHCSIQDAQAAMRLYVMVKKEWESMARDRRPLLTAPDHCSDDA
inactive: [1] 0.009 | [2] -0.003 | [3] 0.029 | [4] 0.051 | [5] 0.138

RNF213, A0A0A0MTC1
inactive: [1] -0.02 | [2] -0.007 | [3] 0.069 | [4] 0.004 | [5] 0.045

RBM5 (UniProt P52756)
Chain of UniProt P52756 (P52756 whole entry, looked up): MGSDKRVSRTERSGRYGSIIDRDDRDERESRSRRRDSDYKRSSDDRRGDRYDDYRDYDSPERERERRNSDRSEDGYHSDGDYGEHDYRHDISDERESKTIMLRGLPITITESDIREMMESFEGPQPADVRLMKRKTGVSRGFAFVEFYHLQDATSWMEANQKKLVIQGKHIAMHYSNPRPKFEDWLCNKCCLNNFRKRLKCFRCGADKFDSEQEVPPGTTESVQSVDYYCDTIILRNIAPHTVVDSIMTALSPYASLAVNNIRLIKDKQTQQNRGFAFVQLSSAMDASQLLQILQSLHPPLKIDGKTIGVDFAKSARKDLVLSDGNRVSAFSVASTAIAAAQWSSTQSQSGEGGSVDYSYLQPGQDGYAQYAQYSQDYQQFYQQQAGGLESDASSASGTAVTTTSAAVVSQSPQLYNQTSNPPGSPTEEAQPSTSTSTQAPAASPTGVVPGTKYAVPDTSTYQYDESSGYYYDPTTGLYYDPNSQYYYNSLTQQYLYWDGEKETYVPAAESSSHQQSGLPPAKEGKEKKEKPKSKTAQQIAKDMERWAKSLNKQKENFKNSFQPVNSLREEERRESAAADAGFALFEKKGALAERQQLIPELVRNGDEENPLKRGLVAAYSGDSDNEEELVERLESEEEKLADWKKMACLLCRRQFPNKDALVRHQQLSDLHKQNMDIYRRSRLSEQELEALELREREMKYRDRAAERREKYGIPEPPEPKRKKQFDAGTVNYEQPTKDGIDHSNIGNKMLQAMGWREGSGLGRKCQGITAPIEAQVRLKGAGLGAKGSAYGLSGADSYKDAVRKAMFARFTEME
inactive: [1] -0.074 | [2] 0.08 | [3] 0.062 | [4] 0.146 | [5] 0.103

RPL36AL (UniProt Q969Q0)
inactive: [1] 0.074 | [2] -0.049 | [3] -0.03 | [4] 0.274 | [5] 0.015

SCD (UniProt O00767)
Chain of UniProt O00767 (O00767 whole entry, looked up): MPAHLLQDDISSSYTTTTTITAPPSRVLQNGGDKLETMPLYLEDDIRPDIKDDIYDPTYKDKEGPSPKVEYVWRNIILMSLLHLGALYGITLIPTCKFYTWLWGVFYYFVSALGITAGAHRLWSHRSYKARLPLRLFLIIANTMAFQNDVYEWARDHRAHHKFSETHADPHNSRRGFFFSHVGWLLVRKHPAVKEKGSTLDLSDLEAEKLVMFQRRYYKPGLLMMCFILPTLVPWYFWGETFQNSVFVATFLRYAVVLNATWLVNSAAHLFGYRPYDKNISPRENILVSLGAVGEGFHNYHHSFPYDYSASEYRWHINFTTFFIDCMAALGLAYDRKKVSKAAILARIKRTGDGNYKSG
inactive: [1] -0.016 | [2] -0.007 | [3] 0.103 | [4] -0.179 | [5] -0.184

RCC1 isoform 2 (UniProt P18754)
inactive: [1] 0.023 | [2] 0.026 | [3] -0.013 | [4] 0.045 | [5] 0.014

SEC24D isoform 2 (UniProt O94855)
inactive: [1] -0.003 | [2] 0.006 | [3] -0.016 | [4] 0.033 | [5] 0.009

Reference: the supplement of paper PMC10849652
